From PubChem BioAssay AID602350 (Broad Institute, 2012)
Results with a measured potency or affinity are listed apart. Calls of active or inactive are those of the source.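 How the source made its calls: active means absorbance falls by 30% or more versus neutral controls, with a potency fitted within twice the top valid dose; inconclusive means no clear call, values can overlap the other calls; inactive means change opposite to expected direction, plus the rest.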

What follows are molecules tested against Protein disulfide-isomerase (Homo sapiens) (UniProt P07237) (assay: inhibition of PDI-driven insulin aggregation – biochemical, turbidity, absorbance, cherry-picked samples, dose response (AID 602350)). Conditions: recombinant PDI insulin aggregation, absorbance 650 nm, 90 min; series mostly up to 19.5 µM.
Protein disulfide-isomerase (Homo sapiens), sequence (P07237 whole entry, looked up): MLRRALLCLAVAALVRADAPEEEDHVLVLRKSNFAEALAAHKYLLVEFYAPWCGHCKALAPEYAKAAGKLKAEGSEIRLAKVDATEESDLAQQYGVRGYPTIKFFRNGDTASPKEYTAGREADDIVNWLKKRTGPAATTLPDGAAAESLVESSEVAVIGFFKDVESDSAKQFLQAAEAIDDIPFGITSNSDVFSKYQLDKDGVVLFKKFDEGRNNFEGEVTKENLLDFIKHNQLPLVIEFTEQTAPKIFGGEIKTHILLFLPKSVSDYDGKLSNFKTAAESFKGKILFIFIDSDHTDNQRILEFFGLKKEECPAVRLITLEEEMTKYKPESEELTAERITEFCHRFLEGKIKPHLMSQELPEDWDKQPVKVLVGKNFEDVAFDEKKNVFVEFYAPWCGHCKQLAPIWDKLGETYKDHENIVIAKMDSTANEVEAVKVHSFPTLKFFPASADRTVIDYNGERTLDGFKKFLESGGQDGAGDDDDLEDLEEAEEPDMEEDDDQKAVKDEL

outcome, inactive:
CN(C)c1ccc(C2(O)C(=O)c3ccccc3C2=O)cc1
CCOc1cc(N2CCOCC2)c(OCC)cc1NC(=O)Cc1ccccc1OC
Cn1c(=O)n(CCCOc2ccc(Br)cc2)c2ccccc21
COc1ccc(/C=C2\Sc3ccc(C(=O)NCCCN4CCCC4)cc3N(C)C2=O)cc1OC
CCCCn1c(SCC(=O)NC2CCS(=O)(=O)C2)nc2ccccc2c1=O (centres undefined)
Oc1cccc(-c2nc3c4c(ncn3n2)-c2ccccc2CC42CCCC2)c1
Cc1cccc(C)c1NC(=O)CN1CCNCC1
Cc1cccc(NC(=S)NCC23C=CC(O2)C2C(=O)N(c4ccc(Cl)cc4)C(=O)C23)c1 (centres undefined)
Cn1nccc1C(=O)Nc1ccc(S(=O)(=O)N2CCCC2)cc1
CCN(CC(=O)Nc1ccc2c(c1)OCCO2)C(=O)CC1CCCC1
O=C(CSc1n[nH]c(-c2ccccc2)n1)Nc1ccccc1O
Cc1nn(CC(=O)NCC2CCCO2)c(C)c1[N+](=O)[O-] (centres undefined)
CCOC(=O)C1(CCOc2ccccc2)CCN(Cc2ccc(O)cc2)CC1
COc1ccc(N(Cc2cc3cc(OC)ccc3[nH]c2=O)C(=O)C2CCCO2)cc1 (centres undefined)
CCCn1nnnc1NC(=O)c1cccs1
c1ccc(Cn2nnc3c(Nc4ccc5c(c4)OCO5)nc(C4CC4)nc32)cc1
CCOc1cc(/C=C/C(=O)c2ccc(O)cc2)ccc1OCC(=O)N(C)C
NC(Cc1ccc(C(F)(F)F)cc1)c1csc(Nc2ccc(C(=O)NCCCO)cn2)n1 (centres undefined)
O=C(c1ccc(NS(=O)(=O)c2ccccc2)cc1)N1CCOCC1
Cc1ccc(C(=O)NCCN2C3=NC[C@H](Cc4ccc(O)cc4)N3C[C@H]2Cc2ccc(O)cc2)cc1Br
Cc1cc(C)cc(OCC(=O)Nc2ccccc2C(=O)N2CCOCC2)c1
CCCCn1c(N)c(N(CC(C)C)C(=O)c2cc(-c3ccncc3)nc3ccccc23)c(=O)[nH]c1=O
O=C(Nc1oc2ccccc2c(=O)c1-c1ccc(Cl)cc1)c1ccco1
Cc1ccc(S(=O)(=O)c2ccc(Oc3cccc(C)c3)cc2)cc1
CC(=O)c1ccc(OCc2cc(C(=O)N3CCCCC3c3cccnc3)no2)cc1 (centres undefined)
Cc1ccc(-n2ncc3c(=O)[nH]c(SCC(=O)N4CCCc5ccccc54)nc32)cc1
O=C(NCc1cccs1)C1CC(c2ccc(F)cc2)=NO1 (centres undefined)
Cc1cc(C)c2c(=O)n3c(nc2c1)C(Cc1ccc(O)cc1)NC(=O)c1cccnc1-3 (centres undefined)
COc1ccccc1NS(=O)(=O)c1ccc(C)c(C(=O)NCC2(N(C)C)CCCCC2)c1
O=C(/C=C/c1ccc(N2CCCCC2)c([N+](=O)[O-])c1)c1ccc(O)cc1
C=CCn1c(SCC(=O)Nc2ccc(N(C)C)cc2)nnc1-c1cccc(C)c1
CCOC(=O)c1c(CN2CCOCC2)n(-c2ccccc2)c2cc(Br)c(O)cc12
CCOC(=O)c1c(CN2CCN(Cc3ccccc3)CC2)n(C)c2cc(Br)c(OC)cc12
COCc1[nH][nH]c(=O)c1C=Nc1ccc(F)cc1F
CN(C)CCCN(C(=O)c1ccc(S(=O)(=O)N2CCc3ccccc32)cc1)c1nc2c(Cl)cccc2s1
N#Cc1ccccc1CSc1nnc(Cc2ccccc2)o1
CCOC(=O)C1(CC2CC2)CCN(Cc2cc(Cl)c(O)c(OC)c2)CC1
COc1ccc(C(=O)c2c(C)c3cc(C)ccc3n2CC(O)CN2CCOCC2)cc1 (centres undefined)
CCOc1ccc2nc(SCC(=O)c3ccc(Cl)s3)sc2c1
